Some compounds were tested as several samples or in several runs, with calls that do not always agree. The source made the active and inactive calls. The calls were made as follows: active = hit-call score of the fitted dose curve at least 0.9, where 1 is the maximum; inactive = score below 0.9.

By AC50 is commonly meant the midpoint of the concentration-response curve, whichever way the signal moves.

Read-out in this test: Vascular cell adhesion molecule 1 (VCAM1), VCAM1 (gene 7412)
Briefly: BSK_MyoF_VCAM1: BioMAP Diversity Plus: MyoF Assay for Vascular cell adhesion molecule 1 (VCAM1) Biomarker Activity (AID 2284231). To be noted: primary human lung fibroblasts. The protocol:
BSK_MyoF is a cell-based, multiplexed-readout assay that uses lung fibroblasts, […], with measurements taken at 24 hours after chemical dosing in a microplate: 96-well plate.BSK_MyoF_VCAM1 is an assay component measured in the BSK_MyoF assay. It measures VCAM-1 antibody related to regulation of gene expression using ELISA technology.Data from the assay component BSK_MyoF_VCAM1 was analyzed at the endpoint, BSK_MyoF_VCAM1, in the positive analysis fitting direction relative to DMSO as the negative control and baseline of activity. Using a type of binding reporter, gain or loss-of-signal activity can be used to understand protein changes. To generalize the intended target to other relatable targets, this assay endpoint is annotated to the 'cell adhesion molecules' intended target family, where the subfamily is 'Immunoglobulin CAM'.
The levels of cell surface (or secreted, indicated by the prefix "s") biomarker endpoints were measured by ELISA. Overt cytotoxicity to cells in confluent adherent cultures (all systems other than the BT system) was assessed by measuring total protein levels using sulforhodamine B (SRB) staining in parallel cultures at the time of biomarker measurements, indicated as SRB endpoints. For proliferation assays for adherent cell types, individual cell types are cultured at sub-confluence and relative cell numbers quantified by SRB staining at time points optimized for each system (48 h: 3C and CASM3C systems; 72 h: BT and HDF3CGF systems; 96 h: SAg system). SRB was performed by staining cells with 0.1% SRB after fixation with 10% TCA and reading wells at 560 nm.Viability and proliferation of PBMC (T cells) was quantified by Alamar Blue reduction for the SAg and BT systems. For PBMC viability (referred to as PBMC Cytotoxicity within the assay endpoint names), cells were plated (75,000/well in a 96-well plate) and then chemical samples added for 1 h before addition of activators, SEB and TSST-1 (20 ng/mL final concentration each). Cells were incubated for 90 h. Then, Alamar Blue (20 uL/well) (Invitrogen, Cat DAL1100) was added for 6 h, and the plates were read with a fluorescence microplate reader at 546/580 nm (excitation/emission). For PBMC proliferation, cells were plated and activated as above but incubated for only 16 h prior to addition of Alamar Blue. Plates were read after 6 h.
Take `CC1=CC(C)C(C=O)C(C)C1` (stereo unspecified) (tested in a mixture with another compound): the result was inactive.
Consider `O=C1OC2(c3ccc(O)cc3Oc3cc(O)ccc32)c2ccccc21`, for which the outcome was inactive.
On to `OCCN1CCOCC1`, for which the outcome was inactive.
Still for that read-out and setting: with `COc1ccccc1NC(=O)CC(C)=O` the entry was “inactive”.
`O=S1(=O)CC(Cl)(Cl)C(Cl)(Cl)C1`: the AC50 is 1.42 µM (active).
Turning to `CC1(C)[C@H](C=C(Cl)Cl)[C@H]1C(=O)OCc1cccc(Oc2ccccc2)c1`, the result was inactive.
Still for that read-out and setting: with `O=C(O)C(F)(F)OC(F)(F)C(F)(F)OC(F)(F)C(F)(F)C(F)(F)C(F)(F)F` the entry was “inactive”; with `C=C(F)C(=O)OC(C(F)(F)F)C(F)(F)F`, “inactive”; with `CC(=O)OCC=C(C)CCC=C(C)CCC=C(C)C`, “inactive”.
`CCCCCCCCCCCCS`: the AC50 was 23.1 µM (active).
Same read-out and setting: with `c1ccc(Sc2ccccc2)cc1` the figure was 34.1 µM (active); with `C=C1CC/C=C(\C)CC[C@@H]2[C@@H]1CC2(C)C`, 23.9 µM (active).
Turning to `CC(C)Cc1ccc(C(C)C(=O)O)cc1` (stereo unspecified), the outcome was inactive.
For `c1ccc2c(c1)-c1ccc3ccc4cccc5cc-2c1c3c45`, the concentration at half-maximal activity (AC50) is 2.78 µM (active).
Same read-out and setting: to `C=CC(=O)OCC(CO)(COC(=O)C=C)COC(=O)C=C` belongs 0.964 µM (active).
`CC(=O)CCC=C(C)CCC=C(C)C`: the outcome was inactive.
The same measure, in the same setting: with `CC=CC(=O)C1=C(C)C=CCC1(C)C` the entry was “inactive”; with `C=C(C)C(=O)OCCC(F)(F)C(F)(F)C(F)(F)C(F)(F)C(F)(F)C(F)(F)C(F)(F)C(F)(F)F`, “inactive”; with `CC(=O)OC(C)(C)C1CC=C(C)CC1` (stereo unspecified), “inactive”.
As for `O=S(=O)(O)C(F)(F)C(F)(F)OC(F)(F)C(F)(F)F`, the result was inactive.
For `OCC(F)(OC(F)(F)C(F)(OC(F)(F)C(F)(F)C(F)(F)F)C(F)(F)F)C(F)(F)F` (stereo unspecified), the half-maximal activity concentration (AC50) was 6.21 µM (active) and the outcome was inactive.
Consider `CCC(=O)OCC=Cc1ccccc1`, for which the outcome was inactive.
As for `O=C(O)C(F)(F)C(F)(F)C(F)(F)C(F)(F)C(F)(F)C(F)(F)C(F)(F)C(F)F`, the result was inactive.
Turning to `CCCCCCCC1CCCC1=O` (stereo unspecified), the result was inactive.
For the compound `CCCCCCCCCC(=O)OCC`, the outcome was inactive.
For the compound `CCOC(=O)C=Cc1ccccc1`, the result was inactive.
The same measure, in the same setting: to `CCOC(=O)CCCCCCCCC(=O)OCC` belongs “inactive”; to `CC(C)(C)c1cccc(O)c1`, “inactive”.
With `Nc1ccc(N)c([N+](=O)[O-])c1`, the result was inactive.
On the same count and under the same terms, with `NC(=O)c1c(Cl)cccc1Cl` the entry was “inactive”.

The record behind these values is PubChem BioAssay (EPA / NIEHS).
